HCMV antiviral: blocks human cytomegalovirus replication; activity change, negative = inhibition, % at 57.5 µM; HFF cells, HCMV-luciferase reporter, 72 h; active compounds read low; 410,000 tested, 4.5% active; in the data active = activity change below about -60%; inconclusive = no clear call, values can overlap the other calls; inactive = above about -39%
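Human foreskin fibroblasts infected with luciferase-reporter HCMV at MOI 1 PFU/cell, compounds at two doses. Luciferase measured 72 h post infection; normalized to buffer-only basal and Salinomycin (10uM) controls.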
Pf growth 96h: P. falciparum growth inhibition at 96 hours; 320,000 tested, 6.9% active; P. falciparum luciferase reporter growth, 96 h; Potency, µM (doses to about 28.7 µM), inactives show at the highest dose activity change, negative = inhibition, actives largely listed as inhibitors; AID 504834; also: potency is read from the fitted curve at half-maximal effect
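96 h incubation, 37 C, 5% CO2, of luciferase-reporter P. falciparum-infected RBCs (2% hematocrit, 0.05% parasitemia final) with test compounds; endpoint luminescence.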
Pf growth 48h: inhibits P. falciparum growth in the first generation, 48 h | P. falciparum luciferase growth in erythrocytes, 48 h | Potency, µM (titrated, usually from 28.7 µM), inactives show at the highest dose activity change, negative = inhibition, hits mostly inhibitors | 310,000 tested, 5.9% active | AID 504832; also: potency is read from the fitted curve at half-maximal effect
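Compounds are pin-transferred into medium, infected erythrocytes (2% hematocrit, 0.1% parasitemia final) are added, and plates sit one parasite generation at 37 C in 5% CO2. Detection reagent is then added and luminescence measured.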
HCV inhibitor: inhibitors of hepatitis C virus infection; Huh7.5.1 HCVcc-Cre infection, luciferase reporter, 44 h; Potency, µM (top dose mostly 41.8 µM), for the others: at the top dose activity change, negative = inhibition, actives largely listed as inhibitors; 340,000 tested, 3.4% active; AID 651820; also: potency is read from the fitted curve at half-maximal effect
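Cells (1,000/well) were plated 4 h before compound, then infected with HCVcc-Cre virus (~0.5 moi). After 44 h further culture, infection was read as luciferase luminescence following a 15 min substrate incubation at room temperature.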
The depositor's hits bear a star; ? = inconclusive; nt = not tested or not shown; ! = not confirmed by another sample. Compounds with a hit are over-represented: about 13% of the library has one in this group of screens. Unless noted, calls follow the shape of the dose curve; as a rule, active = well fitted inhibition curve with a large enough effect; inconclusive = small, poorly fitted or top-dose-only effect, or another doubt; inactive = no such curve, though single readings can be large or run the other way. % is scaled to controls: 0 for no effect and ±100 for the full control effect.

SMILES	HCMV antiviral	Pf growth 96h	Pf growth 48h	HCV inhibitor
O=C(Nc1ccccc1C(F)(F)F)C1CCN(S(=O)(=O)Cc2ccccc2)CC1	2.1	nt	nt	nt
CN(C)C=Nc1ncc2c3ccccc3n(CCN(C)C)c2c1C#N	-97.8*	-97.5%	?	-5.7%
CCCCCOc1ccc(NC(=O)Cn2c(-c3nonc3N)nc3ccccc32)cc1	-16.4	nt	nt	nt
CO/N=C(/C(=O)N[C@@H]1C(=O)N2C(C(=O)O)=C(CSC(=O)c3ccco3)CSC12)c1csc(N)n1 (some centres undefined)	nt	13.5µM*	?	nt
CCN1CCc2c(sc(NC(=O)COc3ccccc3)c2C(=O)OC)C1	-12.6	0.0%	14.7µM*	?
COc1ccccc1/C=C/C(=O)N1CCc2cc(OC)c(OC)cc2C1C (centres undefined)	-19.7	?	-9.0%	22.4µM*
CCCCN(CCCC)S(=O)(=O)c1ccc(NC(=O)c2c(-c3ccccc3)noc2C)cc1	25.8	nt	nt	nt
CCOc1ccccc1-c1noc(CSc2nnc(-c3ccccc3)n2-c2cccc(C)c2)n1	-2.8	nt	nt	nt
NC(N)=NN=C1CCCCCCCCCCC1	-39.7	3.7µM*	10.4µM*	-5.0%
C[C@@H]1CN([C@H](C)CO)C(=O)c2cc(/C=C/c3ccccc3)cnc2O[C@H]1CN(C)C(=O)NC1CCCCC1	14.4	nt	nt	nt
CCOc1cc(CNc2ccc(N3CCCCC3)cc2)cc(Br)c1OCC(=O)NC(C)(C)C	-3.9	13.1µM*	?	?
COc1cc(CN2CCN(Cc3c[nH]c4ccccc34)CC2CCO)cc(OC)c1 (centres undefined)	-0.3	10.4µM*	-21.5%	-8.2%
COc1cccc2c1Oc1ncccc1N(c1ccc(C(=O)NCc3cccc(C)c3)s1)C2	-24.7	nt	nt	nt
O=c1[nH]c(-c2ccccn2)nc2sc(-c3ccccc3)cc12	-111.7*	?	62.5%	1.58µM*
Cc1cc(C)c(OCCOCCn2c(-c3ccc(Cl)cc3)nc3ccccc3c2=O)c(C)c1	29.3	nt	nt	nt
Cc1ccc(S(=O)(=O)Cc2nc(-c3ccc(C(=O)NCc4ccccc4)cc3)oc2C)cc1	16.1	nt	nt	nt
Cn1nc(C(F)(F)F)c(-c2cccc(C(F)(F)F)c2)c1NC(=O)Nc1ccc(F)cc1	-8.4	1.31µM*	0.928µM*	?
CCOC(=O)c1c(NC(=O)c2nc(S(C)(=O)=O)ncc2Cl)sc(C(C)=O)c1C	-25.1	nt	nt	nt
CN(C)S(=O)(=O)c1cc(NC(=O)c2cc(=O)c3ccccc3o2)ccc1Cl	-12.3	?	10.4µM*	?
CCC(SC1=Nc2ccccc2C2=NC(CC(C)C)C(=O)N12)C(=O)Nc1ccc2c(c1)OCO2 (centres undefined)	19.8	6.1%	?	8.91µM*!
N#C/C(=C/c1ccc(N2CCCCC2)o1)C(=O)Nc1ccc2ccccc2c1	?	?	?	10µM*
Cc1c(NC(=O)COC(=O)c2cc(-c3ccc(-c4ccccc4)cc3)nc3ccccc23)c(=O)n(-c2ccccc2)n1C	-97.2*	0.0%	100.2%	-25.1%
COc1ccc(NC(=O)CN(C)C(=O)c2ccc(-c3ccccc3Cl)o2)cc1	-8.5	0.329µM*	0.37µM*	?
COc1ccccc1NC(=O)c1cc2c(C)nn(-c3ccccc3)c2s1	-13.2	nt	nt	nt
COc1ccc(Br)cc1CNC(=O)Cn1nc(C)n2c(cc3cc(F)ccc32)c1=O	21.1	nt	nt	nt
SMILES	HCMV antiviral	Pf growth 96h	Pf growth 48h	HCV inhibitor
Cc1c(CNCCc2ccc(S(N)(=O)=O)cc2)c(C(=O)O)c(C)n1Cc1ccc(Cl)cc1	19.4	nt	nt	nt
C[C@@H](C(=O)N1CCN(C(=O)OC(C)(C)C)CC1)n1cc(-c2cn([C@@H](C)C(=O)N3CCN(C(=O)OC(C)(C)C)CC3)nn2)nn1	nt	70.8%	37.4%	nt
C/C(=N\NC(=O)c1c[nH]c2ccccc12)c1ccc(C)o1	80.6	0.928µM*	nt	?
CCOC(=O)N/N=C/c1ccccc1OCc1ccc(Cl)cc1	?	2.08µM*	2.94µM*	-27.8%
COc1ccc(C)cc1S(=O)(=O)Nc1cccc(-c2ccc(N3CCC(C)CC3)nn2)c1	29.1	nt	nt	nt
Cc1nc2ccc(S(=O)(=O)NC(CC(C)C)C(=O)NCc3ccc(Cl)cc3)cc2s1 (centres undefined)	-4.4	nt	nt	nt
CCOC(=O)C1=C(C)Nc2sc(C(=O)c3ccc(OC)cc3)c(N)c2C1c1ccc(C(=O)OC)cc1 (centres undefined)	-25.6	5.86µM*	7.38µM*	?
Cc1cccn2c(=O)cc(COc3cccc(NC(=O)COc4ccc(F)cc4)c3)nc12	-90.4*	nt	nt	nt
COC(=O)CN1C(=O)CSc2ccc(S(=O)(=O)N3CCOCC3)cc21	-32.4	nt	nt	nt
CCC(=O)C1=C(c2ccc(F)cc2)N(C(=O)CC)n2c(nnc2-c2ccc(OC)cc2)S1	4.5	nt	nt	nt
Cc1cc(N/N=C/c2ccc(O)cc2)c2cccc(C)c2n1	?	9.28µM*	0.37µM*	?
C=CCn1c(SCc2ccc(Cl)cc2)nc2cc(C(=O)N3CCC(C(N)=O)CC3)ccc2c1=O	?	6.57µM*	?	37.4%
Cc1ccc(S(=O)(=O)CCC(=O)Nc2ccc(OC(F)(F)F)cc2)cc1	0.0	nt	nt	nt
Cc1ccc2cc(C(c3nnnn3Cc3ccccc3)N3CCN(c4ccccc4)CC3)c(=O)[nH]c2c1 (centres undefined)	-33.4	7.9%	5.86µM*	?
COc1ccc(CNc2nc3c(c(=O)n(C)c(=O)n3C)n2Cc2ccccc2Cl)cc1	2.7	nt	nt	nt
COc1cccc(NC(=O)C2(C)CCN2C(=O)CC2CCCC2)c1 (centres undefined)	-16.4	nt	nt	nt
CN1CCN(c2ccc(Cl)cc2NC(=O)/C=C/c2cccc(F)c2)CC1	25.8	?	9.28µM*	?
Cc1ccc(C2CC(c3cccs3)=NN2C(=O)CSc2nc(=O)n3cc(C)ccc3n2)cc1 (centres undefined)	-32.3	5.22µM*	?	?
CCC1CCCCN1C(=O)Cn1c(=O)n(CC2CCC(C(=O)NC)CC2)c(=O)c2sccc21 (centres undefined)	2.5	nt	nt	nt
COC(=O)c1cccc(Nc2c3c(nc4ccccc24)CCC3)c1	-20.2	-5.4%	11.7µM*	3.16µM*
N#Cc1c[nH]n2c(NC3CCCCC3)c(-c3ccc(F)cc3)nc12	-11.2	nt	nt	nt
CN(C)c1ccccc1C(=O)c1ccccc1N(C)C	74.9	nt	67.0%	3.98µM*
Cc1cccc2cc(C(c3nnnn3Cc3ccccc3)N3CCCc4ccccc43)c(=O)[nH]c12 (centres undefined)	-82.7*	?	nt	nt
CCOc1ccc(C(=O)NCC(=O)NCCCSc2ccccc2)cc1OCC	?	14.7µM*	-14.7%	?
C#CCOCCOCCOCCNc1nc(N2CCN(C(=O)[C@H](Cc3ccc(O)cc3)n3cc([C@@H](N)C(C)CC)nn3)CC2)nc(N2CCN(C(=O)[C@H](Cc3cc4ccccc4[nH]3)n3cc([C@@H](N)Cc4ccc(O)cc4)nn3)CC2)n1 (some centres undefined)	nt	?	10.4µM*	nt
CCCn1cc(S(=O)(=O)c2ccccc2)c(=O)c2cc(F)c(N3CCCC(C)C3)cc21 (centres undefined)	-14.9	nt	nt	nt
CC1CN(C(=O)c2ccc(Cl)c(S(=O)(=O)NCc3ccco3)c2)CC(C)O1 (centres undefined)	14.4	-16.5%	-21.9%	6.6%
COc1cc(-c2nc3ccc(N4CCN(C)CC4)cc3[nH]2)cc(OC)c1OC	90.8	3.7µM*	9.28µM*	7.94µM*
